The record followed here is PubChem BioAssay (Tox21).

Experiment [1] in a line: qHTS assay to identify small molecule agonists of the vitamin D receptor (VDR) signaling pathway - cell viability counter screen (AID 743224). Also: nearly all actives have a fitted effect of over 50% in size. Also: potency is read from the fitted curve at half-maximal effect. In outline: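 Luminescence from CellTiter-Glo, read after 30 min at room temperature, reports viability of VDR-bla cells treated with compounds for 16 h at 37C in the wells used for the beta-lactamase FRET read.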
On the technique in general: qHTS replaces the single test concentration by a dilution series.

The nature of experiment [2]: qHTS assay to identify small molecule antagonists of the vitamin D receptor (VDR) signaling pathway - cell viability counter screen (AID 743225). Also: nearly all actives have a fitted effect of over 50% in size. In outline:
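Luminescent cell viability (CellTiter-Glo) in VDR-bla HEK 293T cells after 16 h compound exposure at 37C in the presence of 3 nM final 1-alpha,25-dihydroxy vitamin D3.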

The nature of experiment [3]: qHTS assay to identify small molecule agonists of the NFkB signaling pathway - cell viability counter screen (AID 1159515; calls by dose curve; also: nearly all actives have a fitted effect of over 55% in size; also: potency is read from the fitted curve at half-maximal effect). Summed up:
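Luminescence from CellTiter-Glo (30 min, room temperature) gives viability, measured in the same wells as the beta-lactamase reporter read. Cells were NFkB-bla ME-180, 2,000 per well, treated 5 hr with compounds.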

Experiment [4] can be described thus: qHTS assay to identify small molecule agonists of the endoplasmic reticulum stress response signaling pathway (AID 1159516; active = well fitted activation curve with a large enough effect in the signal ratio in the repeat runs, not every such curve was filed as active; the % refers to the signal ratio). In outline: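 Read-out is beta-lactamase cleavage of a FRET substrate (405 nm excitation; 460 and 530 nm emissions) in ESRE-bla HeLa cells after a 5 hr compound exposure at 37 C. Substrate incubation ran 2 hr at room temperature.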
Experiment [5] in a line: qHTS assay to identify small molecule agonists of the endoplasmic reticulum stress response signaling pathway - cell viability counter screen (AID 1159517; calls by dose curve;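 also: HeLa cells carrying an ER stress response element beta-lactamase reporter; nearly all actives have a fitted effect of over 50% in size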). Summed up:
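HeLa cells carrying an ESRE-driven beta-lactamase reporter receive compound for 5 hr at 37 C. Cell viability is then gauged with CellTiter-Glo by luminescence, 30 min at room temperature.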

The nature of experiment [6]: qHTS assay to identify small molecule antagonists of the retinoid-related orphan receptor gamma (ROR-gamma) signaling pathway - cell viability counter screen (AID 1159520). Also: nearly all actives have a fitted effect of over 50% in size. In outline:
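Cytotoxicity was read from cellular ATP (CellTiter-Glo luminescence) after 16 hr at 37 C with 1 uM doxycycline induction. The inducer was added 2 hr after compound transfer to Tet-on ROR gamma CHO cells.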

Experiment [7] deals with Nuclear receptor ROR-gamma (Homo sapiens) (UniProt P51449). Nature of the experiment: qHTS assay to identify small molecule antagonists of the retinoid-related orphan receptor gamma (ROR-gamma) signaling pathway (AID 1159521; also: nearly all actives have a fitted effect of over 50% in size; also: potency is read from the fitted curve at half-maximal effect). In outline: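 CHO cells expressing RORγ under a TET-on promoter, luciferase under RORE control. Dox 1 uM final, 16 h; compounds added 2 h prior. Luminescence decrease measured.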

Experiment [8] in a line: qHTS assay to identify small molecule agonists of the AP-1 signaling pathway - cell viability counter screen (AID 1159525; calls by dose curve; also: nearly all actives have a fitted effect of over 55% in size). Summed up: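 Luminescent ATP readout (Cell Titer Glo, 30 min RT), normalised to DMSO and tetra n-octyl ammonium bromide controls. Cells were ME-180 AP-1-bla in 0.5% dialyzed FBS Opti-MEM, with a 5 h, 37 °C compound exposure.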
Experiment [9] is described as follows: qHTS assay to identify small molecule agonists of the AP-1 signaling pathway (AID 1159526; calls by dose curve).
The target in experiment [10] is Retinoic acid receptor RXR-alpha (Homo sapiens) (UniProt P19793). The experiment in a line: qHTS assay to identify small molecule agonists of the RXR signaling pathway (AID 1159527; calls by dose curve; also: nearly all actives have a fitted effect of over 35% in size). In outline: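 Beta-lactamase reporter assay, agonist format. Engineered HEK 293T line, charcoal-stripped FBS at 2%, overnight (16 hr) exposure, fluorescence at 460 and 530 nm after 405 nm excitation.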
Retinoic acid receptor RXR-alpha (Homo sapiens), sequence (P19793 whole entry, looked up): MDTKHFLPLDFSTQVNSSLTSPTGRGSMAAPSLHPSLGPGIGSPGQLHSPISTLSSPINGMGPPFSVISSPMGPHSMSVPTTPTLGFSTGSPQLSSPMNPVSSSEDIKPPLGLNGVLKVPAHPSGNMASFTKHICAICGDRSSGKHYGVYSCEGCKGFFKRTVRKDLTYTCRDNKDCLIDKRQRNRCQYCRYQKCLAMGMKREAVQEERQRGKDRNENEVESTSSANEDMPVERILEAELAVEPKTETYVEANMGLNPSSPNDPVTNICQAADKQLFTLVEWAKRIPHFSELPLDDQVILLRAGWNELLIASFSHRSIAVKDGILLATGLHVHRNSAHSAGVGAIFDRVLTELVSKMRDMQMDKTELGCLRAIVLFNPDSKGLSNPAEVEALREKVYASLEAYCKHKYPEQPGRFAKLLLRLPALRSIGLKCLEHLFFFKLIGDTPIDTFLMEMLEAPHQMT

The nature of experiment [11]: qHTS assay to identify small molecule agonists of the RXR signaling pathway - cell viability counter screen (AID 1159529). Summed up:
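Same-well viability check after the LiveBLAzer FRET read: CellTiter-Glo added, luminescence measured after 30 min at room temperature. Reporter HEK 293T cells had been treated with compounds for 16 hr following a 5 hr preincubation.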

The nature of experiment [12]: qHTS assay to identify small molecule antagonists of the retinoid acid receptor (RAR) signaling pathway - cell viability counter screen (AID 1159551). Also: nearly all actives have a fitted effect of over 35% in size. Summed up:
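Luminescent ATP quantitation (CellTiter-Glo) gave cell viability in C3RL4 cells exposed to test chemicals for 6 h at 37 C alongside 1 uM final retinol.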

Experiment [13] is described as follows: qHTS assay to identify small molecule antagonists of the retinoic acid receptor (RAR) signaling pathway (AID 1159552; also: nearly all actives have a fitted effect of over 50% in size). Summed up: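 Readout: luciferase luminescence, 30 min post-reagent at RT. Setup: C3RL4 RARE reporter cells, compounds plus retinol 1 uM final, 6 hr incubation at 37 C and 5% CO2.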
The nature of experiment [14]: qHTS assay to identify small molecule agonists of the retinoic acid receptor (RAR) signaling pathway (AID 1159553). Particulars: C3RL4 RARE luciferase reporter, agonist, 6 h; activation: at 73.3 µM (top of the series) unless noted. In outline: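 Luminescence from a RARE-driven luciferase reporter in C3RL4 cells served as the read-out, measured after 30 min with detection reagent at room temperature. Compounds in DMSO were applied for 6 hr at 37 C following overnight seeding.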

Experiment [15] in a line: qHTS assay to identify small molecule antagonists of the estrogen related receptor (ERR) signaling pathway - cell viability counter screen (AID 1224818).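 Also: viability measured after 17.5 h of compound exposure.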 In outline: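 Multiplexed counter screen to separate cytotoxic compounds from true ERR modulators. ERR cells received DMSO-dissolved compounds after a 6 h pre-incubation, were exposed 17.5 h at 37 C, then assayed with CellTiter-Fluor fluorescence.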

Experiment [16] can be described thus: qHTS assay to identify small molecule antagonists of the estrogen related receptor signaling pathway with the pleiotropic PPARgamma coactivator (PGC) cell viability counter screen (AID 1224822;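 also: viability read after 17.5 h compound exposure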). Summed up:
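Cells: PGC/ERR, 2,000/well, 1536-well format. Pre-incubation 6 h, 37 C/5% CO2. Compound exposure 17.5 h, 37 C. Detection: CellTiter-Fluor, 30 min, fluorescence.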

Inconclusive results are not listed. Where a structure was tested more than once in an assay, its records may differ in their call. Active and inactive are the calls of the source. Unless noted, calls follow the shape of the dose curve; as a rule, active = well fitted curve in the direction sought with a large enough effect in the repeat runs; inconclusive = weak or mixed curves; inactive = no such curve, though single readings can be large; an effect the other way counts as inactive or inconclusive.

As for `COc1cc([C@H]2Oc3cc([C@H]4Oc5cc(O)cc(O)c5C(=O)[C@@H]4O)ccc3O[C@@H]2CO)ccc1O`, the Potency entry in [1], in experiment [2], in experiment [3], in [4], in experiment [5] and in [6] was “inactive” throughout. The Potency entry in [7], in [8], in experiment [9], in [10], in [11] and in experiment [12] was “inactive” each time.
As to `CN(C)/N=N/c1nc[nH]c1C(N)=O`, the Potency entry in experiment [1], in experiment [2], in [3], in experiment [4], in experiment [5] and in experiment [6] was “inactive” in each case. Also, the Potency result in experiment [7], in experiment [8], in experiment [9], in experiment [10], in [11] and in experiment [12] was “inactive” each time.
Take `CCC(=O)O[C@H]1[C@H](O[C@@H]2[C@@H](C)[C@H](O[C@H]3C[C@@](C)(OC)[C@@H](O)[C@H](C)O3)[C@@H](C)C(=O)O[C@H](CC)[C@@](C)(O)[C@H](O)[C@@H](C)C(=O)[C@H](C)C[C@@]2(C)O)O[C@H](C)C[C@@H]1N(C)C`: the Potency in [1] is 36.4 µM (active) and inactive; in experiment [3] it was 36.4 µM (active) and inactive. Also, the Potency result in experiment [2], in experiment [4], in [5], in [6], in experiment [7] and in experiment [8] was “inactive” in each case. Also, the Potency entry in experiment [9], in [10] and in experiment [11] was “inactive” throughout.
Regarding `CCCCCCCCCCCCCO`, the Potency entry in experiment [1], in [2], in experiment [3], in experiment [4], in [5] and in [6] was “inactive” throughout. Moreover, the Potency result in [8], in [9], in [10], in experiment [11], in [12] and in [13] was “inactive” each time. In experiment [14], the Potency result was “inactive”.
As for `NC[C@H](O)c1ccc(O)c(O)c1`, the Potency entry in [1], in experiment [2], in experiment [3], in experiment [4], in experiment [5] and in experiment [6] was “inactive” throughout. Also, the Potency result in [7], in experiment [8], in experiment [9], in experiment [10] and in [11] was “inactive” throughout. In addition, the result in experiment [15] and in experiment [16] was inactive.
For `CC(=O)O[C@]1(C(C)=O)CC[C@H]2[C@@H]3C=C(C)C4=CC(=O)CC[C@]4(C)[C@H]3CC[C@@]21C`, the Potency entry in [1], in [2], in experiment [3], in experiment [4], in [5] and in experiment [6] was “inactive” throughout. In addition, the Potency entry in experiment [8], in [9], in experiment [11] and in [12] was “inactive” each time. The Potency in [7] is 21.7 µM (active).
Take `CCOC(=O)C(C)Oc1ccc(Oc2cnc3cc(Cl)ccc3n2)cc1` (centres undefined): the Potency entry in experiment [1], in [2], in [3], in experiment [4], in [5] and in experiment [6] was “inactive” throughout. In addition, the Potency result in [7], in experiment [8], in experiment [9], in [11] and in experiment [12] was “inactive” throughout.
With `COC(=O)CC(=O)OC`, the Potency entry in experiment [1], in experiment [2], in [3], in [4], in experiment [5] and in experiment [6] was “inactive” in each case. The Potency result in experiment [8], in [9], in experiment [10], in experiment [11], in experiment [12] and in experiment [13] was “inactive” each time. In addition, the Potency entry in experiment [14] was “inactive”.
Regarding `CC(C)=CCO`, the Potency result in experiment [1], in experiment [2], in experiment [3], in experiment [4], in [5] and in experiment [6] was “inactive” in each case. Moreover, the Potency entry in experiment [7], in experiment [8], in experiment [9], in experiment [10], in experiment [11] and in experiment [12] was “inactive” in each case.
As for `CCCCCCCCCCCCO`, the Potency result in [1], in experiment [2], in [3], in [4], in experiment [5] and in [6] was “inactive” in each case. Also, the Potency entry in experiment [7], in experiment [8], in experiment [9], in experiment [11] and in [14] was “inactive” in each case.
